FLuc modulator: counter-screen for miR-21 project: firefly luciferase inhibitors or activators | Potency, µM (doses to about 57.5 µM), usual class: inhibitors | purified FLuc, Km substrates, luminescence inhibition | P08659 | hit rate 6.9% among 360,000 | AID 588342; note: nearly all actives have a fitted effect of over 55% in size
Target sequence (P08659 whole entry, looked up): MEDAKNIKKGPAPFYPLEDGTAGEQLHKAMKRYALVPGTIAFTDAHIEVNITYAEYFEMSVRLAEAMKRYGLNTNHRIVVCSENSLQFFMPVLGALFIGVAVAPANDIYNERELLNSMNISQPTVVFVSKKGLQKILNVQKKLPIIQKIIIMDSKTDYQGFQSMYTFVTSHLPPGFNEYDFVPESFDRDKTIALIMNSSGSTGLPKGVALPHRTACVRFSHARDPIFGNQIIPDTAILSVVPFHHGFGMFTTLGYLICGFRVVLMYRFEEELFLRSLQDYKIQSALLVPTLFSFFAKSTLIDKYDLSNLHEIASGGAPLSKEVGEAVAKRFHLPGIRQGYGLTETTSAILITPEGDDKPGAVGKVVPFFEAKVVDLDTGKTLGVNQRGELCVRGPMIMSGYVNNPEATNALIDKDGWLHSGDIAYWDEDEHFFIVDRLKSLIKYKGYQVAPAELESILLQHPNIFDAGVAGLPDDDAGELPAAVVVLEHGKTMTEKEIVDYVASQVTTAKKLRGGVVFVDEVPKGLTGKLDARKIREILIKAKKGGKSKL
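Purified P. pyralis luciferase (10nM final) with 10uM D-luciferin and 10uM ATP (Km levels) in 50mM Tris acetate pH 7.5, 10mM Mg acetate, 0.01% Tween-20, 0.05% BSA; qHTS 6-point titration, ~60 µM downward; luminescence read.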
ELG1 DNA repair: ELG1-dependent DNA repair inhibition | HEK293T ELG1-luciferase reporter, luminescence, 16 h; DNA damage induced by 5-fluorouridine | Potency, µM (doses to about 46.1 µM), usual class: inhibitors | hit rate 2.3% among 330,000; note: nearly all actives have a fitted effect of over 55% in size
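Cells (2,000 per well) received 5-fluorouridine plus test compound or DMSO and were incubated 16 hr at 37 °C, 5% CO2. Luciferase activity was read by luminescence 30 min after ONE-Glo addition; signal suppression marked inhibition of damage-induced ELG1 function.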
SMN2 splice enh: enhancers of SMN2 splice variant expression. HEK293 SMN2-luciferase splicing reporter, luminescence, 30-36 h. hit rate 2.8% among 210,000. Potency, µM (top dose mostly 46.1 µM), usual class: activators. AID 1458; note: nearly all actives have a fitted effect of over 55% in size
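qHTS luciferase splicing reporter: luminescence rises when SMN2 exon 7 is included in transfected HEK293 cells. Compound exposure lasted 30-36 h at 37C, with 4.5 mM final sodium butyrate as control, followed by a ONE-Glo read.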
Rab9 prom act: activators of Rab9 promoter | Huh7 Rab9 promoter-luciferase reporter, luminescence, 24 h | Potency, µM (series often up to 9.22 µM), most hits filed as activators | hit rate 2.8% among 320,000 | AID 485297; note: nearly all actives have a fitted effect of over 60% in size
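Cell-based reporter: Huh7 stable for Rab9 promoter-driven luciferase, plated in reduced-serum medium with 10% FBS at 1500 cells/well, compound-treated 24 h at 37 °C, luminescence read after 10 min reagent.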
ELG1 genotoxic: inducers of genotoxicity in HEK293T ELG1-luciferase cells; Potency, µM (highest dose often 46 µM), usual class: activators; hit rate 1.3% among 330,000; HEK293T ELG1-luciferase reporter, luminescence, 16 h; AID 504466; note: nearly all actives have a fitted effect of over 60% in size
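HEK293T cells expressing luciferase-tagged ELG1 were treated with compound or DMSO for 16 hr at 37°C. Luciferase activity was then read after 30 min with ONE-Glo at room temperature; rising signal flags genetic stress.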
NPC1 promoter act: NPC1 promoter activation. Potency, µM (titrated, usually from 9.22 µM), hits mostly activators. Huh7 NPC1 promoter luciferase reporter, 24 h. hit rate 2.4% among 320,000; note: nearly all actives have a fitted effect of over 60% in size
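In 1536-well qHTS, Huh7 cells harboring an NPC1 promoter–luciferase construct received compound for 24 h; activation was quantified by luminescence following luciferase reagent addition.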
Numbers stand for hits; [ ] = another dose, or the depositor's remark. Shown are actives, neighbours in structure and some others; about 9.2% of the full set was active somewhere. Calls come from the whole dose curve; as a rule, active = well fitted curve in the direction sought with a large enough effect; inconclusive = small, poorly fitted or top-dose-only effect, or another doubt; inactive = no such curve, though single readings can be large; an effect the other way counts as inactive or inconclusive.

For CCNc1nc2c(c(=O)n(Cc3ccccc3)c(=O)n2C)n1Cc1ccccc1 the results were FLuc modulator inactive, ELG1 DNA repair 13µM, SMN2 splice enh inactive, Rab9 prom act inactive, ELG1 genotoxic inactive and NPC1 promoter act inactive.
Screening CC(C)C(=O)N1CCN(c2nc3ccc(Cl)cc3s2)CC1 returned FLuc modulator inconclusive, ELG1 DNA repair inconclusive, Rab9 prom act inconclusive, ELG1 genotoxic inconclusive and NPC1 promoter act 2.5µM.
`Cc1ccc(C(=O)NCCc2nnc3ccc(SCC(=O)N4CCCCC4)nn23)cc1` gave FLuc modulator inactive, ELG1 DNA repair inactive, Rab9 prom act inactive, ELG1 genotoxic inactive and NPC1 promoter act inactive.
Screening O=C(CSc1ccc(Cl)cc1)c1ccco1 returned FLuc modulator inconclusive, ELG1 DNA repair inconclusive, SMN2 splice enh inactive, Rab9 prom act inactive, ELG1 genotoxic inactive and NPC1 promoter act inactive.
Screening COC(=O)C1Cc2c([nH]c3ccccc23)C(C(C)C)N1 (stereo unspecified) returned FLuc modulator inactive, ELG1 DNA repair inconclusive, Rab9 prom act inactive, ELG1 genotoxic inactive and NPC1 promoter act inactive.
For COc1cccc(C(=O)Nc2cc3c(cc2Cl)OCCCO3)c1 the results were FLuc modulator 3.01µM, ELG1 DNA repair inconclusive, SMN2 splice enh 10µM, Rab9 prom act 1.78µM, ELG1 genotoxic inconclusive and NPC1 promoter act 3.16µM.
For O=C1CSc2ccc(C(=O)NCCc3ccc(Cl)cc3Cl)cc2N1 the results were ELG1 DNA repair 26µM and ELG1 genotoxic inactive.
COC(=O)c1sccc1-c1ccc(C(N)=O)o1 was read as FLuc modulator inactive, ELG1 DNA repair inactive, SMN2 splice enh inactive, Rab9 prom act inactive, ELG1 genotoxic inactive and NPC1 promoter act inactive.
For COc1ccccc1-c1ccc(SCC(=O)NC2CCCC2)nn1 the results were FLuc modulator inactive, ELG1 DNA repair inconclusive, Rab9 prom act inactive, ELG1 genotoxic inactive and NPC1 promoter act inactive.
`O=C(Nc1nc(-c2ccc(Cl)s2)cs1)c1ccccc1` gave FLuc modulator 26.9µM, ELG1 DNA repair inactive, SMN2 splice enh inactive, Rab9 prom act inactive, ELG1 genotoxic inactive and NPC1 promoter act inactive.
Screening Cc1nn(-c2ccccc2)c(C)c1/C=N/NC(=O)c1cc(C23CC4CC(CC(C4)C2)C3)[nH]n1 returned FLuc modulator inconclusive, ELG1 DNA repair 16µM, SMN2 splice enh inconclusive, Rab9 prom act inactive, ELG1 genotoxic inactive and NPC1 promoter act inactive.
For Cn1c(SCC#N)nnc1-c1ccc2c(c1)OCO2 the results were FLuc modulator inactive, ELG1 DNA repair inactive, SMN2 splice enh inactive, Rab9 prom act inactive, ELG1 genotoxic inactive and NPC1 promoter act inactive.
Screening COc1ccc(CCn2c(N)c(C(=O)NCc3ccco3)c3nc4ccccc4nc32)cc1 returned FLuc modulator inactive, ELG1 DNA repair 21µM, SMN2 splice enh inactive, Rab9 prom act inactive, ELG1 genotoxic inactive and NPC1 promoter act inactive.
For Cc1c(C(=O)N2CCN(c3ccc([N+](=O)[O-])cc3)CC2)oc2ccccc12 the results were FLuc modulator inactive, ELG1 DNA repair 11µM, Rab9 prom act inactive, ELG1 genotoxic inactive and NPC1 promoter act inactive.
COCC(C)NC(=O)CCc1nnc(C2(c3ccc(Cl)cc3)CCC2)o1 (stereo unspecified) was read as FLuc modulator 23.9µM, ELG1 DNA repair inconclusive, Rab9 prom act inconclusive, ELG1 genotoxic inconclusive and NPC1 promoter act inactive.
`CC(=O)c1ccc(N2Cc3ccccc3C2=NC(=O)c2cccs2)cc1` gave FLuc modulator inconclusive, ELG1 DNA repair inconclusive, SMN2 splice enh 14µM, Rab9 prom act inconclusive, ELG1 genotoxic inconclusive and NPC1 promoter act inconclusive.
Screening CN1CCN(c2ccc(NC(=O)c3cccc(OCc4ccccc4)c3)cc2)CC1 returned FLuc modulator 7.6µM, ELG1 DNA repair inconclusive, SMN2 splice enh inactive, Rab9 prom act inactive, ELG1 genotoxic inactive and NPC1 promoter act inactive.
`Cc1ccc(-c2ccc(CCC(=O)O)n2-c2cccc(C(=O)O)c2)cc1` gave FLuc modulator inconclusive, ELG1 DNA repair inconclusive, Rab9 prom act inactive, ELG1 genotoxic inactive and NPC1 promoter act inconclusive.
For CCn1c(=O)cc(SCC(=O)N2CCOCC2)c2ccccc21 the results were FLuc modulator inactive, ELG1 DNA repair inconclusive, SMN2 splice enh 14µM, Rab9 prom act inactive, ELG1 genotoxic inconclusive and NPC1 promoter act inactive.
For Cc1cc(C)cc(NC(=O)c2cc3c(=O)n4ccccc4nc3s2)c1 the results were FLuc modulator inactive, ELG1 DNA repair inactive, Rab9 prom act inactive, ELG1 genotoxic inactive and NPC1 promoter act inactive.
Screening O=C(C1CCN(S(=O)(=O)c2cccc3nsnc23)CC1)N1CCn2c1nc1ccccc12 returned FLuc modulator inactive, ELG1 DNA repair 6.5µM, SMN2 splice enh inactive, Rab9 prom act inactive, ELG1 genotoxic inactive and NPC1 promoter act inactive.
`N#C[C@H](c1ccccc1)N1CCCN([C@@H](C#N)c2ccccc2)C1c1ccccc1O` (stereo partly specified) gave SMN2 splice enh inactive[9.22 µM].
For CCCCCCc1c(C)c2ccc(OCC(=O)N3CCC[C@H]3C(=O)O)c(C)c2oc1=O the results were FLuc modulator 17µM, ELG1 DNA repair inactive, Rab9 prom act inactive, ELG1 genotoxic inactive and NPC1 promoter act inactive.
Screening Cc1ccc(CN2CCN(Cc3cn[nH]c3C3CCCCC3)CC2CCO)cc1 (stereo unspecified) returned FLuc modulator inactive, ELG1 DNA repair inactive, Rab9 prom act inactive, ELG1 genotoxic inactive and NPC1 promoter act inactive.
For Cc1nn(C)c2c1c(C(F)(F)F)cc(=O)n2CC(=O)NCCC(C)C the results were FLuc modulator inactive.
Cc1ccccc1OCCN1C(=O)c2ccccc2C1=O was read as FLuc modulator 19µM, ELG1 DNA repair inconclusive, SMN2 splice enh inactive, Rab9 prom act inconclusive, ELG1 genotoxic inconclusive and NPC1 promoter act inconclusive.
Screening Cc1nc(N2CCN(S(=O)(=O)c3ccccc3)CC2)c2c3c(sc2n1)CC(C)CC3 (stereo unspecified) returned FLuc modulator inactive, ELG1 DNA repair inconclusive, SMN2 splice enh inactive, Rab9 prom act inactive, ELG1 genotoxic inactive and NPC1 promoter act inactive.
Oc1ccccc1-c1csc(-c2ccccc2)n1 was read as FLuc modulator 5.4µM, ELG1 DNA repair inconclusive, SMN2 splice enh inconclusive, Rab9 prom act inconclusive, ELG1 genotoxic inactive and NPC1 promoter act inactive.
`CC(=O)c1c(C)[nH]c(C(=O)Nc2ccc(Cl)cc2)c1C` gave FLuc modulator 9.5µM, ELG1 DNA repair inconclusive, Rab9 prom act 1.8µM, ELG1 genotoxic inactive and NPC1 promoter act 3.2µM.
Screening Cc1ccc(C(=O)Nc2cccc(C(=O)O)c2)cc1S(=O)(=O)N1CCOCC1 returned FLuc modulator 1.07µM, ELG1 DNA repair inconclusive, SMN2 splice enh 12.6µM, Rab9 prom act 2.24µM, ELG1 genotoxic inactive and NPC1 promoter act 1.26µM.
For CCCCC(=O)Oc1c(S(=O)(=O)c2ccc(C)cc2)c(C)nn1C(C)(C)C the results were FLuc modulator inactive, ELG1 DNA repair inconclusive, Rab9 prom act inactive, ELG1 genotoxic inactive and NPC1 promoter act inactive.

Screens (PubChem)
